Test systems include RPMI-8226 leukemia; OVCAR-8 ovarian; OVCAR-5 ovarian; OVCAR-4 ovarian; SK-OV-3 ovarian; IGROV1 ovarian; OVCAR-3 ovarian; HS 578T breast; NCI/ADR-RES ovarian.
What all share (test): NCI-60 one-dose screen, 48 h (100 = growth as untreated, 0 = no growth, -100 = all killed)
What all share (settings): 10 µM

About 83,000 compounds went through this panel and 20% of them were active in at least one assay; those are over-represented in the sample as a whole.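 Cell lines were cultured in 96-well plates, exposed to a single compound concentration, and assessed for percent growth 48 hours later.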 A number with no mark means an inactive call. Calls of active or inactive are those of the source. Rule for the calls: active = growth percent below 10; inactive = the rest.

This is an account of results in PubChem BioAssay (NCI).

For `CCOC(=O)C1=C(N)N(c2ccc(Cl)cc2)C2=C(C(=O)CC(C)(C)C2)C1c1ccc(N2CCOCC2)cc1` (configuration not stated), the growth in the assay with RPMI-8226 leukemia was 99.9%; in the assay on OVCAR-8 ovarian, 100%; with OVCAR-5 ovarian it was 106%; with OVCAR-4 ovarian it was 105%; in the assay on SK-OV-3 ovarian it was 109%; in the assay with IGROV1 ovarian it was 98%. Also, the figures for the growth in the assay on OVCAR-3 ovarian, in the assay with HS 578T breast and with NCI/ADR-RES ovarian were 102%, 109% and 97.4%, respectively.
In the case of `Cc1ccc(CSc2nc(Cl)c(C#N)c(-c3ccc(F)cc3)n2)cc1`, the growth in the assay with RPMI-8226 leukemia is 58.5%; in the assay with OVCAR-8 ovarian, 83.8%; in the assay on OVCAR-5 ovarian, 94.1%; in the assay with OVCAR-4 ovarian, 81.6%; in the assay with SK-OV-3 ovarian, 88.3%; in the assay with IGROV1 ovarian it was 95.8%. Also, the growth with OVCAR-3 ovarian is 86.3%; in the assay on HS 578T breast it was 86.7%; in the assay with NCI/ADR-RES ovarian it was 72.4%.
For `CCCCCc1ccc(S(=O)(=O)N(C(C)=O)c2cc(-c3csc(N(C)C(C)=O)n3)ccc2N2CCN(C)CC2)cc1`, the growth in the assay on RPMI-8226 leukemia was -24.8% (active); with OVCAR-8 ovarian it was 41.2%; with OVCAR-5 ovarian, 57.6%; in the assay on OVCAR-4 ovarian, 62%; in the assay on SK-OV-3 ovarian, 96%; in the assay on IGROV1 ovarian, 68.2%. Further, the growth in the assay on OVCAR-3 ovarian is 44.7%; in the assay with HS 578T breast it was 35.7%; with NCI/ADR-RES ovarian, 47.9%.
As for `N#Cc1c(-c2ccc(F)cc2)nc(SCc2ccc(F)cc2)nc1N1CCOCC1`, the growth is 92.7% with RPMI-8226 leukemia; 54.8% in the assay with OVCAR-8 ovarian; 83.1% in the assay with OVCAR-5 ovarian; 60.5% with OVCAR-4 ovarian; 39.6% in the assay with SK-OV-3 ovarian; 90.9% in the assay on IGROV1 ovarian. For the same compound, the values for the growth in the assay on OVCAR-3 ovarian, in the assay with HS 578T breast and in the assay with NCI/ADR-RES ovarian were 75.2%, 25.7% and 63.5%, respectively.
Regarding `O=C(c1ccc(O)cc1)C1[C@H](c2ccc(Br)cc2)[C@@H](c2ccccc2)NC12C(=O)Nc1ccc(Br)cc12` (some centres not stated), the growth in the assay with RPMI-8226 leukemia was 1.12% (active); in the assay with OVCAR-8 ovarian it was 12%; in the assay on OVCAR-5 ovarian, -4.82% (active); with OVCAR-4 ovarian it was 14.3%; with SK-OV-3 ovarian, 13.2%; in the assay with IGROV1 ovarian it was -6.01% (active). Moreover, the results for the growth with OVCAR-3 ovarian, in the assay with HS 578T breast and in the assay with NCI/ADR-RES ovarian were -38.9% (active), -6.2% (active) and -2.8% (active), respectively.
`O=C(Nc1nc2ccc([N+](=O)[O-])cc2s1)Nc1ccccc1I`: the growth is -27.9% (active) with RPMI-8226 leukemia; 11% with OVCAR-8 ovarian; 5.55% (active) with OVCAR-5 ovarian; 14.4% in the assay on OVCAR-4 ovarian; -7.59% (active) with SK-OV-3 ovarian; 19.7% with IGROV1 ovarian. Further, the growth is 14.4% with OVCAR-3 ovarian, 9.12% (active) in the assay with HS 578T breast and -5.83% (active) with NCI/ADR-RES ovarian.
On to `COC[C@@H](CC(C)C)N=C1NC(=O)/C(=C/c2ccc3ncoc3c2)N1`, for which the growth in the assay on RPMI-8226 leukemia was 0.955% (active); in the assay with OVCAR-8 ovarian it was 12.4%; in the assay on OVCAR-5 ovarian, -11.6% (active); in the assay on OVCAR-4 ovarian it was 53.7%; in the assay on SK-OV-3 ovarian, -40.8% (active); in the assay on IGROV1 ovarian, 7.9% (active). Further, the growth in the assay with OVCAR-3 ovarian was -26.3% (active); in the assay with HS 578T breast, 25.9%; in the assay on NCI/ADR-RES ovarian, 20.3%.
Consider `O=C(CS(=O)(=O)c1oc(-c2ccc(Cl)cc2)nc1S(=O)(=O)c1ccc(Cl)cc1)N1CCOCC1`, for which the growth in the assay with RPMI-8226 leukemia was -9.59% (active); with OVCAR-8 ovarian, 28.3%; with OVCAR-5 ovarian, 38.3%; in the assay on OVCAR-4 ovarian, -8.45% (active); in the assay with SK-OV-3 ovarian it was 92.8%; with IGROV1 ovarian it was 73.5%. Further, the results for the growth in the assay on OVCAR-3 ovarian, in the assay on HS 578T breast and in the assay on NCI/ADR-RES ovarian were 6.83% (active), 76% and 28.2%, respectively.
As for `COc1ccc2[nH]c(O)c(N=NC(=O)c3cc(-c4ccc(C)cc4)nc4ccccc34)c2c1`, the growth is 76.4% in the assay on RPMI-8226 leukemia; 88.5% with OVCAR-8 ovarian; 119% in the assay with OVCAR-5 ovarian; 91.8% with OVCAR-4 ovarian; 106% with SK-OV-3 ovarian; 102% in the assay with IGROV1 ovarian. The growth with OVCAR-3 ovarian was 98.3%; with HS 578T breast it was 91%; in the assay with NCI/ADR-RES ovarian, 71.6%.
`O=C1Nc2cc(Cl)ccc2/C1=C/c1cccc(OCc2ccc(Br)cc2F)c1`: the growth with RPMI-8226 leukemia is -20.1% (active); in the assay on OVCAR-8 ovarian, -15.8% (active); with OVCAR-5 ovarian it was 30.2%; with OVCAR-4 ovarian it was 39.1%; in the assay on SK-OV-3 ovarian it was 40.7%; in the assay with IGROV1 ovarian, 20.2%. Further, the growth in the assay with OVCAR-3 ovarian was -39% (active); in the assay on HS 578T breast, -10.1% (active); in the assay with NCI/ADR-RES ovarian, -35.1% (active).
Take `CN1CCN(c2ccc(C(=O)/C=C/c3cc(Br)ccc3F)cc2)CC1`: the growth in the assay with RPMI-8226 leukemia was -24.7% (active); with OVCAR-8 ovarian, 64.2%; with OVCAR-5 ovarian, 135%; in the assay on OVCAR-4 ovarian it was 59.6%; in the assay on SK-OV-3 ovarian, 44.4%; with IGROV1 ovarian it was 33.1%. For the same compound, the results for the growth in the assay with OVCAR-3 ovarian, in the assay on HS 578T breast and in the assay with NCI/ADR-RES ovarian were 33.8%, 95.1% and 35.3%, respectively.
On to `CC1(C)CC[C@]2(C(=O)O)CC[C@]3(C)C(=CC[C@@H]4[C@@]5(C)C/C(=C/c6ccncc6)[C@H](O)C(C)(C)[C@@H]5CC[C@]43C)[C@@H]2C1`, for which the growth in the assay on RPMI-8226 leukemia is 19%; in the assay on OVCAR-8 ovarian, 44.5%; in the assay on OVCAR-5 ovarian, 67.6%; in the assay with OVCAR-4 ovarian it was 42.6%; in the assay on SK-OV-3 ovarian, 65%; with IGROV1 ovarian, 49.1%. Further, the growth with OVCAR-3 ovarian was 40.9%; in the assay with HS 578T breast, 52.7%; in the assay with NCI/ADR-RES ovarian it was 32.7%.
For the compound `O=c1[nH][nH]c(Nc2ccccc2)c1N=Nc1ccc(F)cc1`, the growth in the assay on RPMI-8226 leukemia is 112%; in the assay on OVCAR-8 ovarian it was 101%; in the assay on OVCAR-5 ovarian, 112%; in the assay with OVCAR-4 ovarian, 80.5%; in the assay on SK-OV-3 ovarian it was 94.5%; in the assay on IGROV1 ovarian, 80.3%. In addition, the growth in the assay on OVCAR-3 ovarian was 103%; in the assay on HS 578T breast it was 65.2%; in the assay with NCI/ADR-RES ovarian, 100%.
